Measured values reported in PubChem BioAssay.
Activity calls are given as the source filed them.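 Rule for the calls: active = inhibition at or above 50% relative to wild type and mutant plate controls; inactive = inhibition below 50%.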

assay: loss of swimming-algae plug formation – whole organism, Chlamydomonas reinhardtii, WT vs cilia-less mutant, absorbance, 96-well, primary screen (AID 463189); conditions: Chlamydomonas reinhardtii gravitaxis, OD600 absorbance, 2 days; at 10 µM; stronger effect = higher value;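 note: 0% = wild type cc124 cells in DMSO and 100% = ciliumless bld1 mutant cells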

SMILES | inhibition
CCN1CCC[C@H]1CNC(=O)c1c(O)c(Cl)cc(Cl)c1OC | 0.286% (inactive)
CCCCC[C@H](CC(=O)NO)C(=O)N[C@H](C(=O)N1CCC[C@H]1CO)C(C)C | -2.25% (inactive)
CCCCCCCCCC(=O)NC(CN1CCOCC1)[C@H](O)c1ccccc1 (stereo partly specified) | -8.57% (inactive)
O=c1onc2n1-c1cc(Br)ccc1OC2 | -0.03% (inactive)
NOCC(=O)O | -13.3% (inactive)
NCCCC(N)(C(=O)O)C(F)F (stereo unspecified) | 3.03% (inactive)
O=C(OCCN1CCCCC1)c1c[nH]c2ccccc12 | 5.42% (inactive)
O=C(Nc1cc(C(=O)Nc2ccc(S(=O)(=O)O)cc2S(=O)(=O)O)cc(C(=O)Nc2ccc(S(=O)(=O)O)cc2S(=O)(=O)O)c1)Nc1cc(C(=O)Nc2ccc(S(=O)(=O)O)cc2S(=O)(=O)O)cc(C(=O)Nc2ccc(S(=O)(=O)O)cc2S(=O)(=O)O)c1 | 10.7% (inactive)
CCCCS(=N)(=O)CC[C@H](N)C(=O)O (stereo partly specified) | -0.592% (inactive)
CC1=C(C(=O)O)N2C(=O)[C@@H](NC(=O)C(N)c3ccccc3)[C@H]2SC1 (stereo partly specified) | -0.964% (inactive)
NCCc1cnc[nH]1 | 2.56% (inactive)
NC(=NCc1ccccc1)NC(=O)c1nc(Cl)c(N)nc1N | -1.5% (inactive)
O=c1[nH]cnc2[nH]ncc12 | 6.04% (inactive)
O=C(O)CNC(=O)C(CS)Cc1ccccc1 (stereo unspecified) | -0.967% (inactive)
CC(C)(C)c1onc(OCP(=O)(O)O)c1CC(N)C(=O)O (stereo unspecified) | 9% (inactive)
Cc1cccc(C)c1OCC(C)N (stereo unspecified) | 7.46% (inactive)
